What all share (settings): Compound concentration 20.0 uM, Protein concentration 2.0 uM, Result type QC Liability
The target in test [1] is Tyrosine-protein kinase ABL1 (Homo sapiens) (UniProt P00519).
Test [2] deals with Cyclin-dependent kinase 2 (Homo sapiens) (UniProt P24941).
Test [3] addresses Casein kinase I isoform delta (Homo sapiens) (UniProt P48730).
The target of test [4] is Glycogen synthase kinase-3 beta (Homo sapiens) (UniProt P49841).
The target of test [5] is Mitogen-activated protein kinase 1 (Homo sapiens) (UniProt P28482).
Mitogen-activated protein kinase 1 (Homo sapiens), sequence (P28482 whole entry): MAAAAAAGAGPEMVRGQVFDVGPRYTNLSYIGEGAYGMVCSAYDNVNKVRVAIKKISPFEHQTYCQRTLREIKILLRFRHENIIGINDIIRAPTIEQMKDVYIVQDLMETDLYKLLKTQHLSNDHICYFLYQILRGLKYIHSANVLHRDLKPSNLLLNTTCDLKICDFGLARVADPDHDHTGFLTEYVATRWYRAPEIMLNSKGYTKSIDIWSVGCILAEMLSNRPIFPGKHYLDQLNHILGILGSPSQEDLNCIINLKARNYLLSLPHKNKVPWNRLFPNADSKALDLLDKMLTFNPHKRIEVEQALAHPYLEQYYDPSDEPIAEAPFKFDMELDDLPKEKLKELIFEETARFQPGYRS
The target in test [6] is T1, Aurora kinase A (Homo sapiens) (UniProt O14965).
T1 sequence (whole entry): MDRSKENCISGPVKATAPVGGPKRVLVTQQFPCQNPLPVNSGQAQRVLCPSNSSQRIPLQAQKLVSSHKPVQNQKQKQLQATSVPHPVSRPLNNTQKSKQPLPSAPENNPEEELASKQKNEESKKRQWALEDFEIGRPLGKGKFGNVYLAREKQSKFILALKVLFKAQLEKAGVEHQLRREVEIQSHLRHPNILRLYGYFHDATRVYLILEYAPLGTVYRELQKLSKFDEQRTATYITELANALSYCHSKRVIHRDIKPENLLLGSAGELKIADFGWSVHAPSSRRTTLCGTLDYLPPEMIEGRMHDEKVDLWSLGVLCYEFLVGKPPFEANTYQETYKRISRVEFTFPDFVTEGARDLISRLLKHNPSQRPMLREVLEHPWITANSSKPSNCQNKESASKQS

For 24 compounds, ΔTm results are on record in ChEMBL document CHEMBL5308504, “Tm Shift (DSF) assay results for EUbOPEN Chemogenomics Library” (2023).

Structures are written as SMILES.

Casein kinase I isoform delta (Homo sapiens), sequence (P48730 whole entry, looked up, canonical isoform): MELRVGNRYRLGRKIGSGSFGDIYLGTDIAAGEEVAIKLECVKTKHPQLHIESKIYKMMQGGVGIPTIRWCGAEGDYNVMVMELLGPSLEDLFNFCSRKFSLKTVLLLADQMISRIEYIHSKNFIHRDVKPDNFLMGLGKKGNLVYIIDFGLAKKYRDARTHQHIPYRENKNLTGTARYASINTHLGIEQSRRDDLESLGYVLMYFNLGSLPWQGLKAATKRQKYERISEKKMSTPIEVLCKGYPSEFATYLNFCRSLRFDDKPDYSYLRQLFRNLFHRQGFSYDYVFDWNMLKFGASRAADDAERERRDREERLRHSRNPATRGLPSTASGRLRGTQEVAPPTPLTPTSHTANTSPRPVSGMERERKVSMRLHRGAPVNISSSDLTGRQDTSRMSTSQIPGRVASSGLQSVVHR
Tyrosine-protein kinase ABL1 (Homo sapiens), sequence (P00519 whole entry): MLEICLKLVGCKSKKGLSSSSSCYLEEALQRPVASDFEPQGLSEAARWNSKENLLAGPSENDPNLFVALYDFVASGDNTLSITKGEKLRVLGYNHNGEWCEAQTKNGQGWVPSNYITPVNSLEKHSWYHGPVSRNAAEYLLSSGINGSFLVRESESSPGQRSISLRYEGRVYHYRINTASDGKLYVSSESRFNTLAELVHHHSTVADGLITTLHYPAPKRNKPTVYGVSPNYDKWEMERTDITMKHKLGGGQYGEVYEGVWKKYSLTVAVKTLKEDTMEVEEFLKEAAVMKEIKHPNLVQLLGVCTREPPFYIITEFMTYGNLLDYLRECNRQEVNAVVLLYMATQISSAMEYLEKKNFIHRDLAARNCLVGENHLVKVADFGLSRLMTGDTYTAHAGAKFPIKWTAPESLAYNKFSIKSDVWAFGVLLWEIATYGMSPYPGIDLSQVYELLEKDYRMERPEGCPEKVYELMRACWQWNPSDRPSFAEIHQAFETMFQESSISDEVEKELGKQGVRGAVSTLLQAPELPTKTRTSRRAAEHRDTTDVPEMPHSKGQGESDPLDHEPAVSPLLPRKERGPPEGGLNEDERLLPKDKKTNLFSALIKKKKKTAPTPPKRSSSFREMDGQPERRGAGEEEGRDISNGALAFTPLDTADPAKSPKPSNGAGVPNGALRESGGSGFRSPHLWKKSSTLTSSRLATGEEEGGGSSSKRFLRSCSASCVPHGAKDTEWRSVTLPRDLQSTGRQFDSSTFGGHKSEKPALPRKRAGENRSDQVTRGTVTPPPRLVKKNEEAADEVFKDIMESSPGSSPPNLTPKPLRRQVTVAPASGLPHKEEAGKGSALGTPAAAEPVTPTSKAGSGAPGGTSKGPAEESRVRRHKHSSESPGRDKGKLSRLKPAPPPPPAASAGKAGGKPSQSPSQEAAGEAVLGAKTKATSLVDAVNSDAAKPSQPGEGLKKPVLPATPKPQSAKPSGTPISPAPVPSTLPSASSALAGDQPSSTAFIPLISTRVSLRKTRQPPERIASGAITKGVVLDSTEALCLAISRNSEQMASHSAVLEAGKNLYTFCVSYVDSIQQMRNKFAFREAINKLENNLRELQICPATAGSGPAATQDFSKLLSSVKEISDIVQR
Glycogen synthase kinase-3 beta (Homo sapiens), sequence (P49841 whole entry, looked up): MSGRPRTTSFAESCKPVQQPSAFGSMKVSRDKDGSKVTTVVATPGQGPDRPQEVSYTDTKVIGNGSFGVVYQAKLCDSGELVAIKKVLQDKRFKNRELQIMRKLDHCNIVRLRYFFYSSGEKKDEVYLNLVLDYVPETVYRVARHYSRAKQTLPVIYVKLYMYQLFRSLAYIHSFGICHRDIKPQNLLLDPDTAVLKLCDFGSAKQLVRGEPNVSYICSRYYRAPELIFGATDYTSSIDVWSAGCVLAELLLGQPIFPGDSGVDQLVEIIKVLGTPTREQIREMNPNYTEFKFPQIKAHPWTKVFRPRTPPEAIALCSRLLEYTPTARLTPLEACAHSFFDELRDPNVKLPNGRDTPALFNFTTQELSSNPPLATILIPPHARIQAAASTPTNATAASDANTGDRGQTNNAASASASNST

Usually ΔTm stands for the shift of the melting midpoint relative to a reference. As for `O=C(N[C@H](Cc1ccccc1)C(=O)O)c1cccc(OCc2cccnc2)c1`, the ΔTm was 0.31 °C in test [1]; 1.19 °C in test [2]; -0.02 °C in test [3]; 0.45 °C in test [4]; 0.21 °C in test [5]; -0.05 °C in test [6].

In the case of `CCCNc1ccc2ncc(-c3ccncc3)n2n1`, the ΔTm in test [1] stood at 5.22 °C; in test [2], 4.76 °C; in test [3], 5.6 °C; in test [4] it was 4.07 °C; in test [5], 1.16 °C; in test [6], 6.52 °C.

Consider `Cn1cc(-c2ccc(-c3cncc(Cl)c3N3CCC4(CCNC4=O)CC3)cc2)cn1`, for which the ΔTm in test [1] is -0.07 °C; in test [2], -0.46 °C; in test [3], -0.23 °C; in test [4], 6.99 °C; in test [5] it was 0.45 °C; in test [6] it was 1.26 °C.

As to `CC(=O)Nc1cccc(-n2c(=O)n(C3CC3)c(=O)c3c(Nc4ccc(I)cc4F)n(C)c(=O)c(C)c32)c1`, the ΔTm in test [1] was -0.1 °C; in test [2], 0.48 °C; in test [3] it was 0.23 °C; in test [4], -0.51 °C; in test [5] it was 0.29 °C; in test [6] it was -0.21 °C.

As to `O=C(CCCCCCc1ccccc1)c1ncc(-c2ccccn2)o1`, the ΔTm in test [1] is 0.19 °C; in test [2] it was 0.75 °C; in test [3] it was 0.19 °C; in test [4], -0.85 °C; in test [5], -0.04 °C; in test [6], -0.34 °C.

In the case of `CS(C)(=O)=Nc1ccc(-c2ccc(-c3nc4[nH]c(O[C@@H]5CO[C@H]6[C@@H]5OC[C@H]6O)nc4cc3Cl)cc2)cc1`, the ΔTm in test [1] was 1.8 °C; in test [2], 0.06 °C; in test [3], 0.3 °C; in test [4], -0.22 °C; in test [5], 0.83 °C; in test [6], 0.34 °C.

With `Cc1cc2ncnn2cc1Nc1ncc2c(n1)n(C1CCOCC1)c(=O)n2C`, the ΔTm in test [1] is -0.11 °C; in test [2], 0.84 °C; in test [3], 0.63 °C; in test [4] it was 1.17 °C; in test [5], 1.17 °C; in test [6], 0.06 °C.

For the compound `COc1cc(C)c(S(=O)(=O)N(C)CCC(=O)N[C@H]2CC[C@@H](N3CCC4CN(C)CC4C3)CC2)c(C)c1` (some centres undefined), the ΔTm in test [1] is 0.38 °C; in test [2], -0.04 °C; in test [3] it was 0.64 °C; in test [4], 0.15 °C; in test [5], 0.83 °C; in test [6], -0.36 °C.

In the case of `Cc1cc2c(ncn2C2(C)CN(C(=O)c3ccn(CC4CCN([C@H]5C=CCCCC5)CC4)c3)C2)c(N)n1`, the ΔTm was 0.14 °C in test [1]; 1.09 °C in test [2]; -0.14 °C in test [3]; -0.26 °C in test [4]; 0.62 °C in test [5]; -1 °C in test [6].

On to `Cc1[nH]c2c(N3CCCCC3)c(-c3ccccc3)nn2c(=O)c1-c1ccc(O)cc1`, for which the ΔTm is 0.05 °C in test [1]; 0.91 °C in test [2]; 1.23 °C in test [3]; -0.79 °C in test [4]; 0.43 °C in test [5]; -0.38 °C in test [6].

`COc1cc(C(=O)O)ncc1C#Cc1ccccc1NS(=O)(=O)c1cccc2c(N(C)C)ccnc12`: the ΔTm in test [1] was 0.14 °C; in test [2] it was -0.3 °C; in test [3], 0.08 °C; in test [4], -0.76 °C; in test [5] it was 0.42 °C; in test [6], 0.72 °C.

For `CC(C)(O)CNC(=O)N1C(=O)N(c2cccc(C(F)(F)F)c2)C2=C(C(=O)CC2)[C@@H]1c1ccc(C#N)cc1`, the shift in melting temperature (ΔTm) in test [1] is 0.02 °C; in test [2] it was 0.61 °C; in test [3], 0.18 °C; in test [4], -0.62 °C; in test [5] it was 0.17 °C; in test [6], -0.16 °C.

Consider `Nc1nccc(-c2c(-c3ccc(F)cc3)ncn2C2CCCCC2)n1`, for which the ΔTm in test [1] is 2.76 °C; in test [2], -0.08 °C; in test [3] it was 8.08 °C; in test [4], 2.6 °C; in test [5], 0.33 °C; in test [6] it was -0.66 °C.

Regarding `CN[C@@H](C)C(=O)N[C@H]1CN(C(=O)CC(C)C)CC[C@H]2CC[C@@H](C(=O)NC(c3ccccc3)c3ccccc3)N2C1=O`, the ΔTm was -0.01 °C in test [1]; 0.45 °C in test [2]; 0.05 °C in test [3]; -0.59 °C in test [4]; 0.19 °C in test [5]; 0.17 °C in test [6].

For `CSc1nc2c(c(=O)n(C)c(=O)n2C)n1C`, the ΔTm in test [1] was 0.1 °C; in test [2] it was 0.27 °C; in test [3], 0.33 °C; in test [4], -0.85 °C; in test [5], 0.33 °C; in test [6], -0.13 °C.

Turning to `Cn1cc(C(=O)O)c2ccc(N3CCC(OCc4c(-c5c(Cl)cccc5Cl)noc4C4CC4)CC3)cc21`, the ΔTm in test [1] was 0.5 °C; in test [2], 0.93 °C; in test [3] it was 1.17 °C; in test [4] it was 0.23 °C; in test [5], 0.52 °C; in test [6] it was -1.5 °C.

In the case of `COc1ccc(C(=O)N[C@H](C)c2cccc(C(=O)Nc3nc4c(s3)CN(C)CC4)c2)cc1C`, the ΔTm in test [1] was 0.22 °C; in test [2], 0.42 °C; in test [3], 0.41 °C; in test [4], -0.51 °C; in test [5], 0.45 °C; in test [6] it was 0.16 °C.

As to `COc1cc(C(=O)NCCOCCOCCOCCC(=O)Nc2cccc3c2C(=O)N(C2CCC(=O)NC2=O)C3=O)ccc1Nc1ncc(C(F)(F)F)c(Oc2cccc3c2C(=O)CC3)n1` (centres undefined), the ΔTm is -0.1 °C in test [1]; -0.45 °C in test [2]; -2.13 °C in test [3]; -0.22 °C in test [4]; -2.51 °C in test [5]; 0.92 °C in test [6].

On to `COc1ccccc1-c1cc(Nc2cccc(CS(N)(=O)=O)c2)ncn1`, for which the ΔTm was 2.06 °C in test [1]; 2.08 °C in test [2]; -0.11 °C in test [3]; 4.1 °C in test [4]; -0.04 °C in test [5]; 0.53 °C in test [6].

Consider `CN(C(=O)c1ccccc1)c1ccc2c(c1)[nH]/c(=N\C(=O)c1ccc(Br)s1)n2CCC(N)=O`, for which the ΔTm turned out to be 3.94 °C in test [1]; 0.69 °C in test [2]; 6.56 °C in test [3]; 0.89 °C in test [4]; 0.41 °C in test [5]; 3.75 °C in test [6].

Consider `CC(=O)c1ccc2c(c1)/C(=C(/NC1CCN(C)CC1)c1ccc3c(c1)OCO3)C(=O)N2`, for which the ΔTm in test [1] worked out at 0.16 °C; in test [2], 4.87 °C; in test [3], 2.46 °C; in test [4], 15.5 °C; in test [5] it was 0.57 °C; in test [6], 0.78 °C.

For `CC(C)(C)NC(=O)c1cncn1C1CCN(c2ccc(-c3nnc(C(F)(F)F)o3)cn2)CC1`, the ΔTm in test [1] is 1.4 °C; in test [2], 0.97 °C; in test [3], 0.21 °C; in test [4] it was -0.09 °C; in test [5], 0.18 °C; in test [6], 0.23 °C.

Take `CN1CCN(c2ccc(Nc3ncc4cc5n(c4n3)C3(CCCCC3)CNC5=O)nc2)CC1`: the ΔTm was 0.17 °C in test [1]; 0 °C in test [2]; -0.03 °C in test [3]; 0.02 °C in test [4]; 0.18 °C in test [5]; 0.38 °C in test [6].

Take `Cn1cc(-c2ccc(N(C(=O)NCc3ccccc3)[C@H]3CC[C@H](Nc4ccc(C#N)cn4)CC3)cc2)ccc1=O`: the ΔTm in test [1] is 0.13 °C; in test [2], 0.7 °C; in test [3], 0.29 °C; in test [4], 0.01 °C; in test [5] it was -0.4 °C; in test [6] it was -0.15 °C.
